Methyltransferases: Primary Screen for Target Class Profiling of Small Molecule Inhibitors of Methyltransferases | purified enzyme, MTase-Glo SAH luminescence; stronger effect = lower value | calls only at 40 µM | hit rate 3.9% among 25,000 | AID 1745853, 2022; call rule not given here
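Each enzyme was reacted with SAM and its substrate, with compounds tested once at 40 uM; SAH formed was read by MTase-Glo luminescence.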
* = called active by the depositor; i = inactive; + = active, no number; ! = not confirmed by another sample. Only a selection was taken, and hits are over-represented in it overall. On the % scale 0 is the no-effect control and ±100 the full control effect.

SMILES	Methyltransferases
CN1C(=O)c2cc(C(=O)NCc3ccccc3)nn2CC1(C)C(=O)NCc1ccccc1 (stereo not drawn)	i
CCN1CCN(Cc2cc3ccc(C)cc3nc2-c2ccc(OC)c(OC)c2)CC1	i
Fc1cccc2c1NC(c1ccc(Cl)cc1)C1CC=CC21 (stereo not drawn)	i
c1cc(OCCN2CCCCC2)cc(-c2n[nH]c3ccc(-c4ncn[nH]4)cc23)c1	+
CCCCNC(=O)C(CC)n1ccc2cc(S(=O)(=O)N3CCCCC3)ccc21 (stereo not drawn)	i
Cc1ccc(CNC(=O)CCc2nnc3n(Cc4ccc(Cl)cc4)c(=O)c4ccccc4n23)cc1	i
COc1ccccc1CN1C(=O)c2cc(C(C)(C)C)nn2CC1(C)C(=O)NC1CCCCCC1 (stereo not drawn)	i
CCOCCCNC(=O)CCc1nnc2n(Cc3ccc(Cl)cc3)c(=O)c3ccccc3n12	i
CC(C)NC(=O)c1ccc2c(=O)n(Cc3ccccc3)c3nn(CC(=O)c4ccccc4)c(=O)n3c2c1	i
Cc1ccc(C)c(N2C(=O)c3cc4sccc4n3CC2(C)C(=O)NC2CCCCCCC2)c1 (stereo not drawn)	i
O=C(NC1CCCC1)c1ccc2c(=O)n(Cc3ccccc3)c3n[nH]c(=O)n3c2c1	i
COc1cc(/C=C/C(=O)OC[C@H]2O[C@@H](OC3OC=C(C(=O)O)C4C(O)CC(C)(O)C34)[C@H](O)[C@@H](O)[C@@H]2O)cc(OC)c1O (stereo partly drawn)	+
COc1cccc(CN2CCCC3(CCN(C(=O)c4cnc(C)cn4)C3)C2)c1 (stereo not drawn)	i
CCOc1ccccc1CN1C(=O)c2ccc(-c3ccccc3)n2CC1(C)C(=O)NC1CCCCC1 (stereo not drawn)	i
CC(C)N(CCCNC(=O)Nc1ccc(C(C)(C)C)cc1)C[C@H]1O[C@@H](n2ccc3c(N)ncnc32)[C@H](O)[C@@H]1O	+!
CC(=O)OC/C(=C/C(=O)O)CC[C@@H]1C(C)=CC(=O)[C@@H]2C(C)(C)CCC[C@@]12C	+
COC(=O)c1ncn2c1C(=O)N(c1ccc(C(C)C)cc1)C(C)(C(=O)NCc1ccccc1)C2 (stereo not drawn)	i
CC1CCC(NC(=O)C2(C)Cn3c(ccc3-c3ccccc3)C(=O)N2Cc2cccc(F)c2)CC1 (stereo not drawn)	i
CCCCN(CC)CCN1C(=O)c2cc3sccc3n2CC1(C)C(=O)NC1CCCCCC1 (stereo not drawn)	i
O=C(O)CCCc1c[nH]c2ccccc12	i
COC(=O)c1ncn2c1C(=O)N(Cc1cccc(Br)c1)C(C)(C(=O)NC1CCCC1)C2 (stereo not drawn)	i
CC(C)OCCCn1c(=O)c2ccccc2n2c(CCC(=O)N3CCN(Cc4ccccc4)CC3)nnc12	i
COc1ccccc1CN1C(=O)c2cc3occc3n2CC1(C)C(=O)NC1CCCCC1C (stereo not drawn)	i
CCCSCCCN1C(=O)c2cc3sccc3n2CC1(C)C(=O)NC1CCCCC1 (stereo not drawn)	i
CN1CCN(Cc2ccc(NC(=O)Nc3ccc(Oc4cc(NC(=O)C5CC5)ncn4)cc3)cc2C(F)(F)F)CC1	+
SMILES	Methyltransferases
C=C(C)C(=O)OC1C(OC(C)=O)/C(C=O)=C\CC/C(CO)=C/C2OC(=O)C(=C)C21 (stereo not drawn)	i
CCOc1ccc(CN2C(=O)c3c(C(=O)OC)ncn3CC2(C)C(=O)NC2CCCC2)cc1 (stereo not drawn)	i
COc1cccc(-c2ccc(C(=O)NCCNC(=O)c3ccccc3OC)cc2)c1	i
C[C@@]1(C2CCCC2)Cc2cc(OCC(=O)O)c(Cl)c(Cl)c2C1=O	+
O=C1NCCN1C1CCN(Cc2cccnc2)CC1	i
Cn1cc(CN2CCCCCNC(=O)[C@@H]3CCC[C@@H]32)c2ccccc21	i
C=CC(=O)Nc1cccc(Nc2nc(Nc3ccc(Oc4ccnc(C(=O)NC)c4)cc3)ncc2F)c1	+
CC1(C(=O)NCc2ccccc2)Cn2c(cc3ccccc32)C(=O)N1Cc1ccccc1F (stereo not drawn)	i
CN1CCC2(C1)CN(Cc1ccccc1)c1ccc(C(=O)N3CCOCC3)cc12 (stereo not drawn)	i
Cc1cc(C)cc(N2C(=O)c3cc4sccc4n3CC2(C)C(=O)NC2CCCCCC2)c1 (stereo not drawn)	i
CCCCCCCOc1cc2c(cc1/C(C)=C/c1ccc(C(=O)O)cc1)C(C)(C)CCS2(=O)=O	+
COc1cccc(CN2C(=O)c3cc4sccc4n3CC2(C)C(=O)NC2CCCCCC2)c1OC (stereo not drawn)	i
CC(C)CCn1c(=O)c2ccc(C(=O)NCC(C)C)cc2n2c(=O)n(Cc3cccc(Cl)c3)nc12	i
Cn1cnc(S(=O)(=O)NCCc2ccc(Cl)cc2)c1	i
